Data on 14 compounds can be found in PubChem BioAssay (NCI).

About 83,000 compounds went through this panel and 20% of them were active in at least one assay; those are over-represented in the sample as a whole.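 The test compound was applied at a single concentration to cells in 96-well plates for 48 hours, and percent growth was recorded.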 A number with no mark means an inactive call. Activity calls are given as the source filed them. The calls were made as follows: active = growth percent below 10; inactive = the rest.

Test systems include NCI-H23 lung; NCI-H226 lung; NCI-H322M lung; HOP-62 NSCLC; NCI-H460 lung; HOP-92 NSCLC; A549/ATCC NSCLC; 786-0 renal; COLO 205 colon.
Assay in all cases: NCI-60 one-dose screen, 48 h (100 = growth as untreated, 0 = no growth, -100 = all killed)
Conditions in all cases: 10 µM unless noted

Regarding `CCCCCC(=O)OCc1ccccc1`, the growth in the test on NCI-H23 lung is 102%; in the test with NCI-H226 lung, 103%; with NCI-H322M lung, 102%; in the test on HOP-62 NSCLC, 97%; in the test with NCI-H460 lung, 109%; in the test on HOP-92 NSCLC, 96.3%. The growth in the test on A549/ATCC NSCLC is 106%; with 786-0 renal, 96.9%; with COLO 205 colon, 106%.
Consider `O=C(O)c1ccc(-n2c(=O)c3ccccc3c3ccccc3c2=O)cc1`, for which the growth with NCI-H23 lung is 102%; in the test with NCI-H226 lung it was 99.8%; with NCI-H322M lung, 108%; in the test with HOP-62 NSCLC it was 102%; with NCI-H460 lung, 115%; with HOP-92 NSCLC, 110%. Further, the growth is 106% in the test with A549/ATCC NSCLC, 109% in the test on 786-0 renal and 105% with COLO 205 colon.
As for `COc1ccc(-c2nc3sccn3c2-c2ccnc(NCCNS(=O)(=O)c3ccc(C(F)(F)F)cc3)n2)cc1`, the growth in the test with NCI-H23 lung is 15.5%; in the test with NCI-H226 lung it was 4.55% (active); with NCI-H322M lung it was 37.1%; with HOP-62 NSCLC, 46.1%; with NCI-H460 lung it was 15.4%; with HOP-92 NSCLC it was 13.4%. Moreover, the growth was 18.9% with A549/ATCC NSCLC, 18.4% in the test with 786-0 renal and 0.693% (active) in the test on COLO 205 colon.
In the case of `COC1=CC(c2ccc[nH]2)=N/C1=C\c1[nH]c(C)c(C(=O)CCCCC(=O)NCc2ccccc2)c1C`, the growth with NCI-H23 lung is 31.6%; in the test with NCI-H226 lung, 28.6%; in the test on NCI-H322M lung, 77%; in the test with HOP-62 NSCLC it was 57.1%; with NCI-H460 lung, 1.07% (active); in the test with HOP-92 NSCLC it was -55.5% (active). Also, the values for the growth with A549/ATCC NSCLC, in the test with 786-0 renal and with COLO 205 colon were 1.81% (active), 18.9% and 55.2%, respectively.
As for `O=c1c2cccc3c(Nc4ccc(F)cc4)ccc(c32)c2nc3ccccc3n12`, the growth in the test on NCI-H23 lung was 83.8%; in the test on NCI-H226 lung, 92.7%; in the test with NCI-H322M lung it was 67.8%; with HOP-62 NSCLC, 87.5%; in the test with NCI-H460 lung, 77.9%; in the test on HOP-92 NSCLC it was 53.2%. In addition, the growth is 96.1% in the test on A549/ATCC NSCLC, 97.5% in the test on 786-0 renal and 84.5% with COLO 205 colon.
Turning to `CC(=O)C1CCC(C)=CC1=O` (stereo unspecified), the growth is 102% with NCI-H23 lung; 104% in the test on NCI-H226 lung; 85.8% in the test on NCI-H322M lung; 111% in the test on HOP-62 NSCLC; 106% with NCI-H460 lung; 96.9% in the test with HOP-92 NSCLC. Moreover, the growth with A549/ATCC NSCLC was 98.3%; in the test on 786-0 renal, 91.8%; with COLO 205 colon, 116%.
Consider `NC(=O)c1ccc2c(c1)OCO2`, for which the growth with NCI-H23 lung is 89.2%; with NCI-H226 lung, 98.5%; in the test with NCI-H322M lung, 107%; in the test on HOP-62 NSCLC, 112%; in the test with NCI-H460 lung, 109%; in the test with HOP-92 NSCLC, 90.2%. For the same compound, the results for the growth in the test on A549/ATCC NSCLC, in the test with 786-0 renal and in the test on COLO 205 colon were 105%, 105% and 113%, respectively.
Consider `O=C(CCC(=O)OC1CCCC1)OC1CCCC1`, for which the growth in the test with NCI-H23 lung is 105%; with NCI-H226 lung, 96.3%; in the test on NCI-H322M lung, 97%; in the test on HOP-62 NSCLC, 109%; in the test with NCI-H460 lung it was 104%; in the test on HOP-92 NSCLC it was 73.1%. Further, the growth in the test on A549/ATCC NSCLC is 91.4%; in the test with 786-0 renal it was 104%; in the test with COLO 205 colon, 116%.
For `COc1ccc(-c2nc3sccn3c2-c2ccnc(NCCCNS(=O)(=O)c3ccc(C)cc3)n2)cc1`, the growth in the test on NCI-H23 lung is 26.6%; in the test on NCI-H226 lung, 13.7%; in the test on NCI-H322M lung it was 65%; with HOP-62 NSCLC, 86.5%; in the test with NCI-H460 lung, 40%; in the test on HOP-92 NSCLC, 67.5%. Moreover, the growth was 38.8% with A549/ATCC NSCLC, 43.6% in the test with 786-0 renal and 11.5% with COLO 205 colon.
Regarding `CCN1C(=O)N(CC)C2Nn3c(s/c(=C\c4cccc(F)c4)c3=O)=NC21` (stereo unspecified), the growth in the test with NCI-H23 lung is 62.7%; with NCI-H226 lung, 96.1%; in the test on NCI-H322M lung, 96.6%; with HOP-62 NSCLC, 68.1%; with NCI-H460 lung it was 53.9%; in the test with HOP-92 NSCLC, 49.1%. Besides, the growth was 72.5% in the test on A549/ATCC NSCLC, 77.5% in the test with 786-0 renal and 70.7% in the test with COLO 205 colon.
Regarding `N#Cc1c(NC(=O)c2ccc([N+](=O)[O-])o2)[n+]([O-])c2cc(F)c(F)cc2[n+]1[O-]`, the growth in the test on NCI-H23 lung was 99%; with NCI-H226 lung, 108%; in the test with NCI-H322M lung, 119%; with HOP-62 NSCLC it was 123%; in the test with NCI-H460 lung, 110%; in the test with HOP-92 NSCLC, 96.6%. In addition, the values for the growth in the test with A549/ATCC NSCLC, in the test with 786-0 renal and in the test with COLO 205 colon were 116%, 110% and 132%, respectively.
Regarding `COc1ccc(-c2nc3sccn3c2-c2ccnc(NCCCNS(=O)(=O)c3ccc(F)cc3)n2)cc1`, the growth is 1.5% (active) in the test on NCI-H23 lung; -4.69% (active) in the test on NCI-H226 lung; 41.2% in the test on NCI-H322M lung; 30.9% in the test on HOP-62 NSCLC; 19.5% with NCI-H460 lung; 44.2% in the test on HOP-92 NSCLC. Further, the growth is 14% in the test on A549/ATCC NSCLC, 35.5% in the test on 786-0 renal and 1.87% (active) in the test with COLO 205 colon.
Take `CCN(Cc1ccc(CN(CC)C(=O)C(Cl)(Cl)Cl)cc1)C(=O)C(Cl)(Cl)Cl`: the growth is 67.6% in the test on NCI-H23 lung; 83.9% with NCI-H226 lung; 118% with NCI-H322M lung; 98.2% in the test on HOP-62 NSCLC; 86.7% in the test with NCI-H460 lung; 33.1% in the test on HOP-92 NSCLC. The growth with A549/ATCC NSCLC is 79.2%; with 786-0 renal, 72.6%; in the test with COLO 205 colon, 95.7%.
`COc1ccc2c(c1)C(=O)/C(=C/c1ccc(O)cc1)O2`: the growth with NCI-H23 lung is 93.9%; in the test on NCI-H226 lung it was 78.2%; with NCI-H322M lung, 86.6%; with HOP-62 NSCLC, 90.8%; in the test on NCI-H460 lung, 91.2%; in the test on HOP-92 NSCLC, -40% (active). In addition, the growth is 91.8% with A549/ATCC NSCLC, 101% in the test on 786-0 renal and 24.8% in the test with COLO 205 colon.
